Screening results from PubChem BioAssay.
Rows were chosen to be rich in hits. Some 8.8% of all compounds tested hit in one or more screens of this group.
HTT cytoprotect = protects HTT-Q103 PC12 cells, measured by ATP; PC12 HTT-Q103 induced, cytoprotection, ATP luminescence, 40 h; 0.14% of 230,000 active; Potency, µM (top dose mostly 56.4 µM), most hits filed as activators; active means well fitted curve in the direction sought with a large enough effect; inconclusive means small, poorly fitted or top-dose-only effect, or another doubt; inactive means no such curve, though single readings can be large; an effect the other way counts as inactive or inconclusive; further: nearly all actives have a fitted effect of over 45% in size
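Compounds were screened for protection of PC12 cells against cell death after tebufenozide induction (100 nM final) of mutant Huntingtin exon 1 (Q103) fused to GFP.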
HttQ103 aggreg = mutant huntingtin aggregation inhibition; PC12 HttQ103-GFP aggregates, Acumen cytometry, 40 h; Potency, µM (highest dose often 46.1 µM), actives largely listed as inhibitors; 1.1% of 220,000 active; active means well fitted curve in the direction sought with a large enough effect; inconclusive means small, poorly fitted or top-dose-only effect, or another doubt; inactive means no such curve, though single readings can be large; an effect the other way counts as inactive or inconclusive; further: nearly all actives have a fitted effect of over 60% in size
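Multiplexed with ATP-based cell death, this channel scores GFP aggregates in PC12 cells expressing inducible HTTex1-Q103-GFP. Induction used 100 nM tebufenozide; compounds were tested in concentration series.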
HPGD block = inhibitors of human 15-hydroxyprostaglandin dehydrogenase (HPGD) | P15428 | purified HPGD, NADH fluorescence kinetic, PGE2 substrate | Potency, µM, hits mostly inhibitors | 4.3% of 150,000 active
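20 nM HPGD preincubated 15 min at room temperature with compound in 50 mM Tris-HCl pH 8, 0.01% Tween 20. Started with 1 mM NAD+ and 30 uM prostaglandin E2; NADH fluorescence (360/450 nm) read 5 times over 30-s intervals, last minus first.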
LMNA splice mod = LMNA splicing modulation | HeLa LMNA splicing GFP/RFP minigene ratio, 48 h | Potency, µM (highest dose often 46.1 µM), most hits filed as inhibitors | 0.01% of 200,000 active | AID 1487; active means well fitted inhibition curve with a large enough effect in the signal ratio, with a control signal flat, not every such curve was filed as active; inconclusive means small, poorly fitted or top-dose-only effect, or effect the other way, or a change in a side signal; the % refers to the signal ratio
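S3 HeLa cells stably expressing lamin A-EGFP splicing minigene plus DsRed2, 600 cells/well, 48 h compound exposure at 37C. Laser-scanning cytometry; analysed as GFP (500-530 nm)/RFP (575-640 nm) total intensity ratio; 0.5% DMSO vehicle.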
ALDH1A1 inh = ALDH1A1 (human) enzyme inhibition; P00352; Purified ALDH1A1, NADH fluorescence, propionaldehyde substrate; Potency, µM (top dose mostly 75.3 µM), usual class: inhibitors; 7.3% of 220,000 active
Target sequence (P00352 whole entry, looked up): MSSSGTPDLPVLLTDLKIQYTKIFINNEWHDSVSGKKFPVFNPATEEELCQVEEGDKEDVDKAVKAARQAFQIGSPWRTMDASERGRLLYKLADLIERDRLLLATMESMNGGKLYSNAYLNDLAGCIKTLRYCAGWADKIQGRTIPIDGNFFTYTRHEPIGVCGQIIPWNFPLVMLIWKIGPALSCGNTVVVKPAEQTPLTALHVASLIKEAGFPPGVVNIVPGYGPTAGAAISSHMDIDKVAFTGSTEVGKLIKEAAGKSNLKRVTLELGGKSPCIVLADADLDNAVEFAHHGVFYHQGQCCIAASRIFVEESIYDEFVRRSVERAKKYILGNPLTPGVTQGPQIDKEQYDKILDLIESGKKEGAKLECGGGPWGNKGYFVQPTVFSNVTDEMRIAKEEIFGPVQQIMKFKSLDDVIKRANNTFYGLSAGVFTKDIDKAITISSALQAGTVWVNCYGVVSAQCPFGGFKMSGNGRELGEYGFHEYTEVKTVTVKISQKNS
Each line names hits and unclear results; the compound was inactive in the other large screens. Unless noted, the call rests on the fitted dose curve; in most records, active means well fitted inhibition curve with a large enough effect (not every such curve was filed as active); inconclusive means small, poorly fitted or top-dose-only effect, or another doubt; inactive means no such curve, though single readings can be large or run the other way.

O=C(NCc1ccco1)C1CCCN(S(=O)(=O)c2cccc3cccnc23)C1 (stereo unspecified)	ALDH1A1 inh 25µM
O=c1c2c3c(sc2nnn1Cc1ccc(F)cc1)CCCC3	none (no result: HTT cytoprotect, HttQ103 aggreg, HPGD block, ALDH1A1 inh)
N.N.N.N.N.N.N.N.N.N.N.N.N.N.O.O.[Cl-].[Cl-].[Cl-].[Cl-].[Cl-].[Cl-].[Ru].[Ru].[Ru]	LMNA splice mod inconclusive (no result: HTT cytoprotect, HttQ103 aggreg)
COc1ccc(NC(=S)NC(NC(=O)CCl)C(Cl)(Cl)Cl)c([N+](=O)[O-])c1 (stereo unspecified)	ALDH1A1 inh inconclusive (no result: HPGD block, LMNA splice mod)
O=C(Nc1cccc(F)c1)N1CCCC2(CCN(C(=O)c3csnn3)CC2)C1	none (no result: HttQ103 aggreg, LMNA splice mod)
O=C1CC(c2ccco2)CC(O)=C1C=Nc1cc(Cl)ccc1O (stereo unspecified)	HPGD block 8.91µM, LMNA splice mod inconclusive, ALDH1A1 inh inconclusive
CCCCCn1c(CN2CCN(c3cc(Cl)ccc3C)CC2)nc2c1c(=O)[nH]c(=O)n2C	LMNA splice mod inconclusive, ALDH1A1 inh 14µM
Cc1ccc(-n2ncc3c(N4CCCC4)ncnc32)c(C)c1	HttQ103 aggreg inconclusive, LMNA splice mod inconclusive
Cc1ccc2c(CSc3nc4ccccc4c(=O)n3CCCO)cc(=O)oc2c1C	HPGD block inconclusive, LMNA splice mod inconclusive, ALDH1A1 inh 12.6µM
O=C(CNC(=S)N(Cc1ccccc1F)C1CCCCC1)NC1CC1	ALDH1A1 inh 12.6µM
O=C(CNCc1ccccc1Cl)Nc1ccc2c(c1)OCCO2	ALDH1A1 inh 13µM (no result: HPGD block, LMNA splice mod)
Cc1nn(C)cc1S(=O)(=O)N1CCN(Cc2cccc(Cl)c2)CC1	ALDH1A1 inh 22.4µM (no result: HPGD block)
COc1ccc2[nH]cc(CCNc3ccnc(-c4ccc(N(C)C)cc4)n3)c2c1	LMNA splice mod inconclusive, ALDH1A1 inh inconclusive (no result: HttQ103 aggreg, HPGD block)
CCCC1CC(=O)OC1(C)C(=O)CSc1n[nH]c(-c2ccccc2)n1 (stereo unspecified)	ALDH1A1 inh 13µM
C/C(=N\NC(=O)COc1ccc(C)cc1Br)c1cc([N+](=O)[O-])cs1	none (no result: HPGD block)
CCCCOC(=O)C1CN(c2ccccc2)N=C1C(=O)OCC (stereo unspecified)	HPGD block inconclusive
CN(CC(=O)Nc1ccc(N2CCOCC2)cc1)Cc1cc(=O)n2ccsc2n1	ALDH1A1 inh inconclusive (no result: HPGD block)
COc1ccc(N=C/C=C2/C=C(c3ccccc3)OC(C)(C)O2)cc1	LMNA splice mod inconclusive, ALDH1A1 inh 1.41µM (no result: HTT cytoprotect, HttQ103 aggreg, HPGD block)
Cc1ccc2cc(CN(Cc3ccccc3)Cc3nnnn3C3CCCC3)c(=O)[nH]c2c1	HttQ103 aggreg inconclusive, LMNA splice mod inconclusive, ALDH1A1 inh 10µM
O=C(CSc1nc2[nH]ncc2c(=O)n1-c1ccccc1Br)NCc1ccco1	ALDH1A1 inh 13µM
O=c1nc2n(c3c4c(sc13)CCC4)CCC2	ALDH1A1 inh 18µM
O=C(NCCCN=C1NS(=O)(=O)c2ccccc21)c1ccc(S(=O)(=O)N2CCCCC2)cc1	LMNA splice mod inconclusive, ALDH1A1 inh 14.1µM
CCN(CC(=O)Nc1ccc2c(c1)OCCO2)Cc1cc(=O)oc2c(C)c(C)ccc12	ALDH1A1 inh 16µM
COC(=O)C1CSC(C(=O)OC)N1C(=O)CN1CCN(c2ccc(OC)cc2)CC1 (stereo unspecified)	LMNA splice mod inconclusive (no result: HPGD block)
COc1ccccc1CN1C(=O)CN(C2CCCCCC2)C(=O)C1c1ccc(C)cc1 (stereo unspecified)	none (no result: HTT cytoprotect, HttQ103 aggreg, HPGD block, ALDH1A1 inh)
COc1ccc(O)c(/C=N/N=C2/C(=O)Nc3ccccc32)c1	ALDH1A1 inh inconclusive (no result: HPGD block)
Cc1cc(C)n2c(Br)c(CSc3nc4ccccc4s3)nc2n1	ALDH1A1 inh inconclusive
O=C(C1COc2ccccc2O1)N1CCc2ccccc2C1 (stereo unspecified)	HPGD block 7.08µM, ALDH1A1 inh inconclusive
CCOC(=O)Nc1sc2nc(C)cc(C)c2c1-n1cccc1	ALDH1A1 inh inconclusive
COC(=O)NC(NC(=S)Nc1ccccc1OC)C(Cl)(Cl)Cl (stereo unspecified)	ALDH1A1 inh 3.2µM (no result: HPGD block)
CCn1cc(C(=O)OCC(=O)Nc2ccc(C(C)C)cc2)c(=O)c2ccc(C)nc21	ALDH1A1 inh 14.1µM (no result: HPGD block)
CCC(CO)NCc1sccc1C (stereo unspecified)	ALDH1A1 inh 20µM (no result: HPGD block)
CCOCC(=O)Nc1nc2ccc(OCC)cc2s1	HttQ103 aggreg inconclusive, ALDH1A1 inh 16µM
O=C(NCCN=C1NS(=O)(=O)c2ccccc21)c1ccncc1	none
